# Test results reported in PubChem BioAssay (NCATS).
# Records with an inconclusive call do not appear. Calls of active or inactive are those of the source. The call rests on the fitted dose curve; in most records, active means well fitted curve in the direction sought with a large enough effect; inconclusive means small, poorly fitted or top-dose-only effect, or another doubt; inactive means no such curve, though single readings can be large; an effect the other way counts as inactive or inconclusive. *1 amine or outer side, *2 acyl side, *3 side chain or, on linkers, in order; H or OH if unused. Where a SMILES comes first, the peptide text is derived from it. Bridges are numbered along the chain shown (N, C = ends). [ ]: non-standard residue; d: D form. The star is where a group is joined. ξ: configuration not given here. X10 = NC1=NCCC(C(N[*:1])C(=O)[*:2])N1; ΔAla(3-NHCONH2) = NC(=O)NC=C(N)C(=O)O; pGlu = O=C1CC[C@@H](C(=O)O)N1; ξβ3hOrn = NCCCC(N)CC(=O)*; Dap = NC[CH](N)C(=O)O
# Target: Calcium and integrin-binding protein 1 (Homo sapiens) (UniProt Q99828)
# Assay: Primary qHTS for Identification of Calcium Integrin Binding Protein 1 (CIB1) Competitor (AID 1508620);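 further: GST tagged CIB1 binding a fluorescein labelled alphaIIb integrin peptide tracer; top concentration of the series differs between compounds; on the % scale 0 is the no-effect control and ±100 the full control effect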
# Conditions: CIB1-GST / FITC-alphaIIb peptide fluorescence polarization; series mostly up to 114 µM; activity change, negative = inhibition: at the top concentration
# In short: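 Fluorescence polarization competition: CIB1-GST (1 uM final) preincubated with compound 15 min at room temperature, then FITC-labeled alphaIIb peptide (100 nM final) added for another 15 min. Polarization read at Ex 480/Em 540.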
# Chain of Calcium and integrin-binding protein 1 (Homo sapiens) (Q99828 whole entry, looked up): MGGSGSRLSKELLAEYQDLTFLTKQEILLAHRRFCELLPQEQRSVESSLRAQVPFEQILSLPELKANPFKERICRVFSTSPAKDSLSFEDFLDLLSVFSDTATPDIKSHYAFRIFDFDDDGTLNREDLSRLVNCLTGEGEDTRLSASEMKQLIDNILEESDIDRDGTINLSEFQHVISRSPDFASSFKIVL
row,SMILES,"activity change, negative = inhibition"
1,O=C(CCCCC(=O)Nc1c(I)cc(I)c(C(=O)O)c1I)Nc1c(I)cc(I)c(C(=O)O)c1I,-7.56% (inactive)
2,CCCC(=O)Nc1ccc(O)c(C(C)=O)c1,-0.253% (inactive)
3,COc1ccc2c(c1)CCCC2=O,-1.68% (inactive)
4,C[C@H]1C[C@H](O)c2ccsc2S1(=O)=O,-2.58% (inactive)
5,Cc1cccc(C)c1NC(=O)c1cc(S(N)(=O)=O)c(Cl)cc1O,-8.39% (inactive)
6,CC(=O)N(CC(=O)N(C)C)c1ccccc1,0.688% (inactive)
7,Nc1c(NC/C=C\COc2cc(CN3CCCCC3)ccn2)c(=O)c1=O,5.63% (inactive)
8,C/C(=N/NC(=O)c1ccncc1)C(=O)O,-4.61% (inactive)
9,Clc1ccc2c(c1)Nc1ccccc1S2,-3.19% (inactive)
10,N#C/C(=C1/SC[C@@H](c2ccc(Cl)cc2Cl)S1)n1ccnc1,-2.2% (inactive)
11,COC(=O)C1=C(C)NC(COC(N)=O)=C(C(=O)OC(C)C)C1c1cccc(Cl)c1Cl (configuration not stated),-8.56% (inactive)
12,CC(C)(c1ccc(O)cc1)c1ccc(O)cc1,2.64% [at 228 µM] (inactive)
13,C/C(=C1\CCOC(=O)S1)N(C=O)Cc1cnc(C)nc1N,-6.32% (inactive)
14,CC(=O)OCC(=O)[C@@]1(O)[C@H](OC(C)=O)C[C@H]2[C@@H]3CCC4=CC(=O)C=C[C@]4(C)[C@@]3(F)[C@@H](O)C[C@@]21C,-5.94% (inactive)
15,CCNC(=O)[C@@H]1CCCN1C(=O)[C@H](CCCN=C(N)N)NC(=O)[C@H](CC(C)C)NC(=O)CNC(=O)[C@H](Cc1ccc(O)cc1)NC(=O)[C@H](CO)NC(=O)[C@H](Cc1c[nH]c2ccccc12)NC(=O)[C@H](Cc1cnc[nH]1)NC(=O)[C@@H]1CCC(=O)N1 ([pGlu]HWSYGLRP-NHEt),1.27% (inactive)
16,CC(=O)O[C@@H]1CC2C3CCc4cc(OC(=O)c5ccccc5)ccc4C3CCC2(C)[C@H]1OC(C)=O (some centres not stated),3.4% (inactive)
17,CN(C)CCOC1=Cc2ccccc2Sc2ccc(Cl)cc21,-4.12% (inactive)

row,SMILES,"activity change, negative = inhibition"
1,CCCCCCCCCCCCCCCC[N+](C)(C)Cc1ccccc1,-13.6% (inactive)
2,CCOC(=O)Cn1cccc1-c1nc(-c2ccc(OC)cc2)c(-c2ccc(OC)cc2)s1,4.58% (inactive)
3,CCOc1c(N2CCOCC2)cnn(C)c1=O,2.35% (inactive)
4,O=C(O)c1[nH]n(-c2ccc(S(=O)(=O)O)cc2)c(=O)c1N=Nc1ccc(S(=O)(=O)O)cc1,-0.692% (inactive)
5,Cc1nc(C2CCCCC2)c(-c2ccc(S(N)(=O)=O)c(F)c2)o1,-1.28% (inactive)
6,O=C(O)Cn1c(=O)n(Cc2ccc(Br)cc2F)c(=O)c2ccc(Cl)cc21,-2.48% (inactive)
7,CCCCCC(=O)O[C@]1(C(C)=O)CC[C@H]2[C@@H]3CCC4=CC(=O)CC[C@]4(C)[C@H]3CC[C@@]21C,3.21% (inactive)
8,CC(C(O)c1ccccc1)N(C)CCOC(c1ccccc1)c1ccccc1 (configuration not stated),-0.772% (inactive)
9,N=C(N)c1ccc(OCCCOc2ccc(C(=N)N)cc2)cc1,3.62% (inactive)
10,CC(NC(CCc1ccccc1)C(=O)O)C(=O)N1C(=O)N(C)CC1C(=O)O (configuration not stated),-0.187% (inactive)
11,COC(=O)CCCCC(CCSS/C(CCO)=C(\C)N(C=O)Cc1cnc(C)nc1N)SC(C)=O (configuration not stated),1.45% (inactive)
12,NCCCC(N)CC(=O)NCC1NC(=O)C(CO)NC(=O)C(N)CNC(=O)C(C2CCN=C(N)N2)NC(=O)C(=CNC(N)=O)NC1=O (stereo not drawn) (H-[Dap]S[Dap](ξβ3hOrn)[ΔAla(3-NHCONH2)][X10]; lactam 1-C; configuration not given here),-1.21% [at 1.07 µM] (inactive)
13,Cc1nc([N+](=O)[O-])cn1-c1ccc([N+](=O)[O-])cc1,-6.96% (inactive)
14,c1ccc2occc2c1,-10.4% [at 228 µM] (inactive)
15,CN(C)CCOC(c1ccccc1)c1ccc(Br)cc1 (configuration not stated),1.38% (inactive)
16,O=C(O)/C=C(\CC(=O)O)C(=O)O,2.85% (inactive)

# System: not listed separately
# Assay: Counterscreen qHTS for small molecule stabilizers of the endoplasmic reticulum resident proteome: GLuc-NoTag assay (AID 1508627); further: potency means the concentration at half of the fitted maximal effect;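 on activity change, negative = inhibition: SH-SY5Y cells given compound then 100 nM thapsigargin to empty ER calcium; 0% = thapsigargin alone and -100% = DMSO vehicle control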
# Conditions: Gaussia luciferase NoTag secretion counterscreen, luminescence, thapsigargin 100 nM for final 4 h; series mostly up to 76.4 µM; activity change, negative = inhibition: at the top concentration
# In short: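 SH-SY5Y cells stably expressing constitutively secreted GLuc (no SERCaMP tag) were pre-incubated 5 h, treated with compound for 19 h, then 100 nM thapsigargin for 4 h at 37C; medium GLuc read by coelenterazine luminescence.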
SMILES,"activity change, negative = inhibition",Potency
C[C@H]1C[C@H](O)c2ccsc2S1(=O)=O,13% (inactive),–
CC(C)(c1ccc(O)cc1)c1ccc(O)cc1,–,inactive
Cc1cc2nc3ccc(=[N+](C)C)cc-3sc2cc1N,–,35.5 µM (active)
CN(C)CCOC(c1ccccc1)c1ccc(Br)cc1 (configuration not stated),9.74% (inactive),–
